The text below walks through data of PubChem BioAssay (Tox21).

Values joined by “and” are separate entries in the source; they are usually repeats but may differ in a detail not shown here. Identical values can stand only once. Inconclusive results are not listed. More than one record can exist for a structure, and the calls need not agree. Active and inactive are the calls of the source. Unless noted, the call rests on the fitted dose curve; in most records, active means well fitted curve in the direction sought with a large enough effect in the repeat runs; inconclusive means weak or mixed curves; inactive means no such curve, though single readings can be large; an effect the other way counts as inactive or inconclusive.

The nature of test [1]: qHTS assay to identify small molecule agonists of the peroxisome proliferator-activated receptor delta (PPARd) signaling pathway - cell viability counter screen (AID 743211). Further: nearly all actives have a fitted effect of over 55% in size. Further: potency means the concentration at half of the fitted maximal effect. The essentials: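 Tox21 library compounds, delivered in DMSO, were incubated 17 h with PPARd-bla HEK293H cells; cytotoxicity was taken from CellTiter-Glo luminescence read 30 min after reagent addition.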

Test [2] deals with Peroxisome proliferator-activated receptor delta (Homo sapiens) (UniProt Q03181). Briefly: qHTS assay to identify small molecule agonists of the peroxisome proliferator-activated receptor delta (PPARd) signaling pathway (AID 743212; calls by dose curve). The procedure, abridged: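 GeneBLAzer UAS-bla HEK293H cells carrying a PPARδ construct were exposed to compounds at 37 °C. Beta-lactamase activity was read by FRET fluorescence after 2 h at room temperature with LiveBLAzer B/G substrate.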
Peroxisome proliferator-activated receptor delta (Homo sapiens), sequence (Q03181 whole entry, looked up): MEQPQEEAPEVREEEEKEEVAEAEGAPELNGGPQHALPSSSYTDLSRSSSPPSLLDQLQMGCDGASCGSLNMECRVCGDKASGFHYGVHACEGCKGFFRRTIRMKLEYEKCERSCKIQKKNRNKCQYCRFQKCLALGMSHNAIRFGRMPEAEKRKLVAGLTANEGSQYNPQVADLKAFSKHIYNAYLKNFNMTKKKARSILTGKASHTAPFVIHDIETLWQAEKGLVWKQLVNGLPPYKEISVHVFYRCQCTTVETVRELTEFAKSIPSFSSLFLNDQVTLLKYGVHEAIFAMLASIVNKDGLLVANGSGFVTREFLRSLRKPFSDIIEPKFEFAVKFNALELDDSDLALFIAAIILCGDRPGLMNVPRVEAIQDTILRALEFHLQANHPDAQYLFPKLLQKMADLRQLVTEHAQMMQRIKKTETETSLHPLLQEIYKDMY
(In qHTS, concentration-response curves come from the screen itself.)

Test [3] has the same target. The test can be described thus: qHTS assay to identify small molecule antagonists of the peroxisome proliferator-activated receptor delta (PPARd) signaling pathway (AID 743215; active means well fitted inhibition curve with a large enough effect in the signal ratio in the repeat runs, not every such curve was filed as active; the % refers to the signal ratio; further: series mostly up to about 62 µM). The procedure, abridged: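 Read-out is beta-lactamase FRET fluorescence, measured 2 h after substrate addition at room temperature. Beforehand, UAS-bla HEK293H cells carrying the PPARd reporter were exposed to compounds with L165041 at 300 nM final for 17 h at 37 C.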

A short description of test [4]: qHTS assay to identify small molecule agonists of the farnesoid-X-receptor (FXR) signaling pathway - cell viability counter screen (AID 743218). Further: nearly all actives have a fitted effect of over 45% in size. Further: potency means the concentration at half of the fitted maximal effect. The essentials: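 HEK 293T FXR-bla cells; 5 h pre-incubation, 16 h compound exposure at 37 C; LiveBLAzer substrate 2 h RT, then CellTiter-Glo 30 min RT, luminescence.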
Test [5] in a line: qHTS assay to identify small molecule antagonists of the farnesoid-X-receptor (FXR) signaling pathway - cell viability counter screen (AID 743221; active means well fitted cell-killing curve with a large enough effect in the repeat runs, not every such curve was filed as active; further: nearly all actives have a fitted effect of over 50% in size; further: potency means the concentration at half of the fitted maximal effect). The essentials: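 Cytotoxicity is taken from ATP luminescence (CellTiter-Glo, 30 min, room temperature) in FXR-bla HEK 293T cells previously incubated 16 h at 37 C with compound and chenodeoxycholic acid at 50 uM final.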
In test [6] the target is Vitamin D3 receptor (Homo sapiens) (UniProt P11473). The test can be described thus: qHTS assay to identify small molecule agonists of the vitamin D receptor (VDR) signaling pathway (AID 743222; calls by dose curve). The procedure, abridged:
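VDR-bla cells, 2,000/well; 4 h preincubation 37C; cpd (DMSO) 16 h; LiveBLAzer B/G substrate 2 h RT; fluorescence intensity read.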

Test [7] has the same target. Briefly: qHTS assay to identify small molecule antagonists of the vitamin D receptor (VDR) signaling pathway (AID 743223; active means well fitted inhibition curve with a large enough effect in the signal ratio in the repeat runs, not every such curve was filed as active; the % refers to the signal ratio). The essentials:
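Quantitative HTS in VDR-bla reporter cells stimulated with 1alpha,25-dihydroxyvitamin D3, 3 nM final. Compound exposure 16 h, 37C, 5% CO2. Read-out: beta-lactamase FRET substrate fluorescence, 2 h RT.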

The nature of test [8]: qHTS assay to identify small molecule antagonists of the peroxisome proliferator-activated receptor delta (PPARd) signaling pathway - cell viability counter screen (AID 743213). Further: nearly all actives have a fitted effect of over 50% in size. Further: potency means the concentration at half of the fitted maximal effect. The procedure, abridged: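 Agonist-stimulated (L165041, 300 nM final) HEK293H PPARd UAS-bla cells are exposed to compounds for 17 h at 37 C, and ATP-based luminescence (CellTiter-Glo) from the same wells reports cytotoxicity.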

Test [9] concerns the target Bile acid receptor (Homo sapiens) (UniProt Q96RI1). Briefly: qHTS assay to identify small molecule antagonists of the farnesoid-X-receptor (FXR) signaling pathway (AID 743217; active means well fitted inhibition curve with a large enough effect in the signal ratio in the repeat runs, not every such curve was filed as active; the % refers to the signal ratio). The procedure, abridged: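 HEK 293T FXR-UAS-bla, 5000 cells/well; compound + CDCA 50 uM final; 16 h, 37 °C; B/G FRET substrate 2 h RT; fluorescence.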
The target is the same in test [10]. The test can be described thus: qHTS assay to identify small molecule agonists of the farnesoid-X-receptor (FXR) signaling pathway (AID 743220; active means well fitted activation curve with a large enough effect in the signal ratio in the repeat runs, not every such curve was filed as active; the % refers to the signal ratio). The essentials: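 Beta-lactamase reporter under UAS control in GeneBLAzer FXR HEK 293T cells (5000/well) measured with LiveBLAzer FRET substrate after 2 h at room temperature. Compound exposure lasted 16 h at 37C.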

Vitamin D3 receptor (Homo sapiens), sequence (P11473 whole entry, looked up): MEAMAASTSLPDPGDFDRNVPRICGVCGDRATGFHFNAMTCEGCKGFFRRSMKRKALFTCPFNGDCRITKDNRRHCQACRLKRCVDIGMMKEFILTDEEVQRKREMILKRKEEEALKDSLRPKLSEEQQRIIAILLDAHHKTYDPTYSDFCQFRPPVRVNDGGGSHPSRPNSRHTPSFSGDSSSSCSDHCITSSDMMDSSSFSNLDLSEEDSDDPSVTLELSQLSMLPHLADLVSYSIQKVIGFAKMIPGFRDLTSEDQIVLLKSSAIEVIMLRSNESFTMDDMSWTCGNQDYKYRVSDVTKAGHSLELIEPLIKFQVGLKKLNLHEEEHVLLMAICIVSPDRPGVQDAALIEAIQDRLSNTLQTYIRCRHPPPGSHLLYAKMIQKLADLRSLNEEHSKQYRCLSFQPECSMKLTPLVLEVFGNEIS
Bile acid receptor (Homo sapiens), sequence (Q96RI1 whole entry, looked up): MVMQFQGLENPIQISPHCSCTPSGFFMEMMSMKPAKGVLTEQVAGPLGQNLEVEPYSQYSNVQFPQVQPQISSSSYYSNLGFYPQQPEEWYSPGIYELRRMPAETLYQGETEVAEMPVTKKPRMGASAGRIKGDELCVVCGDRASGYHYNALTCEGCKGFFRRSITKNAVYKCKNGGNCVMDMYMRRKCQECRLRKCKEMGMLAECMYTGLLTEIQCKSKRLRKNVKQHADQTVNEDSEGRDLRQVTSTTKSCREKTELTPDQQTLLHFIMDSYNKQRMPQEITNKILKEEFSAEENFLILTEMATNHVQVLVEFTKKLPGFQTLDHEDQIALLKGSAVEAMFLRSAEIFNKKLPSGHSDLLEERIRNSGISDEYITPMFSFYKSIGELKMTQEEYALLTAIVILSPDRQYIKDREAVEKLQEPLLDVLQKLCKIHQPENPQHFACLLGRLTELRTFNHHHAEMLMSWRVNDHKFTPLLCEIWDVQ

Take `CC(Cl)(Cl)Cl`: the Potency result in [1], in test [3], in [4] and in test [5] was “inactive” in each case. For the same molecule, the call in test [2], in test [6] and in test [7] was inactive.

Consider `Cc1ccc2cc(C)ccc2c1`, for which the Potency entry in test [1], in test [8], in [4] and in test [5] was “inactive” throughout. Besides, the molecule was classed as inactive in test [9], in [10] and in test [6].

For `CCN1CCCC1CNC(=O)C(O)(c1ccccc1)c1ccccc1` (configuration not stated), the Potency entry in [1], in test [8], in test [4] and in [5] was “inactive” each time. Moreover, the molecule was classed as inactive in test [9], in test [10], in [6] and in test [7].

For `CN=CNc1ccc(C)cc1C`, the Potency result in [1], in [8], in test [4] and in test [5] was “inactive” throughout. In addition, the call in test [2], in test [6] and in test [7] was inactive.

Take `CC(Cc1ccccc1)NCCn1cnc2c1c(=O)n(C)c(=O)n2C` (configuration not stated): the Potency result in [1], in test [8], in test [4] and in test [5] was “inactive” each time. For the same molecule, the result in test [2], in test [6] and in [7] was inactive.

In the case of `COc1cc(CC(C)N)cc(OC)c1OC` (configuration not stated), the Potency result in test [1], in test [8], in test [3], in test [4] and in test [5] was “inactive” throughout.

`C/C(=N\NC(=O)Nc1cc(F)cc(F)c1)c1ncccc1C(=O)O`: the Potency entry in test [1], in test [8] and in test [5] was “inactive” in each case. Also, the molecule was classed as inactive in test [9], in [10], in test [6] and in [7].

Turning to `C#CCOC(=O)/C=C(C)/C=C/CC(C)CCCC(C)C` (configuration not stated), the Potency entry in [1], in test [3], in test [4] and in test [5] was “inactive” each time. Further, the molecule was classed as inactive in test [2], in test [9], in test [10] and in [7].

Regarding `Cc1ccc(S(=O)(=O)N[C@@H](CCCCN)C(=O)CCl)cc1`, the Potency entry in test [1], in test [8], in test [4] and in [5] was “inactive” in each case. Further, the result in test [9] and in [10] was inactive.

Regarding `C=CCN1CC[C@]23CCCC[C@H]2[C@H]1Cc1ccc(O)cc13`, the Potency result in [1], in [8], in test [4] and in [5] was “inactive” each time. Moreover, the outcome in test [9], in test [10], in test [6] and in [7] was inactive.

For `O=P(O)(O)c1ccccc1`, the Potency result in test [1], in test [8], in [4] and in test [5] was “inactive” throughout. Moreover, the call in test [2], in test [6] and in test [7] was inactive.

For the molecule `O=C1C2CC=CCC2C(=O)N1SC(Cl)(Cl)Cl` (configuration not stated), the Potency result in test [1] is “inactive and 10.8 µM (active)”; in test [8], “inactive and 12.1 µM (active)”; in test [4], “inactive and 21.5 µM (active)”; in [5], “inactive and 42.9 µM (active)”. Further, the molecule was called inactive in test [2] and in test [7].

For the molecule `CC(C)(N)Cc1ccc(Cl)cc1`, the Potency entry in test [1], in [3], in [4] and in test [5] was “inactive” in each case. The outcome in test [2] and in test [6] was inactive.

Consider `C=CC=O`, for which the Potency entry in [1], in test [4] and in [5] was “inactive” in each case. Moreover, the molecule was classed as inactive in test [2] and in test [7].

As to `CN1COCN(Cc2cnc(Cl)s2)/C1=N\[N+](=O)[O-]`, the Potency entry in test [1], in test [3], in [4] and in test [5] was “inactive” throughout. The molecule was classed as inactive in test [2], in [9], in test [10] and in test [7].

`N=C(N)[Se]`: the Potency result in [1], in test [3], in test [4] and in test [5] was “inactive” in each case. The outcome in test [2], in test [6] and in [7] was inactive.

In the case of `Cc1ccc(Cl)c(O)c1`, the Potency entry in [1], in test [3], in test [4] and in test [5] was “inactive” throughout. For the same molecule, the call in test [2], in [9], in [10] and in test [6] was inactive.

On to `CCSC(=O)Cl`, for which the Potency entry in [1], in [8], in test [4] and in [5] was “inactive” throughout. The outcome in test [9] and in test [10] was inactive.

Consider `NC(=O)CS(=O)C(c1ccccc1)c1ccccc1` (configuration not stated), for which the Potency result in [1], in test [8], in test [4] and in test [5] was “inactive” in each case.

Turning to `CC(=NC#N)N(C)Cc1ccc(Cl)nc1`, the Potency result in test [1], in test [8], in [4] and in test [5] was “inactive” throughout. Also, the call in test [2] and in test [7] was inactive.

Turning to `CC(C)NCC(O)c1ccc([N+](=O)[O-])cc1` (configuration not stated), the outcome in test [2], in test [9], in [10], in test [6] and in [7] was inactive. For the same molecule, the Potency entry in test [8], in test [3], in test [4] and in test [5] was “inactive” throughout.
